From PubChem BioAssay (NCATS)
Where “and” joins values, the source holds several entries; their conditions need not be identical. Equal entries are not always repeated. Records with an inconclusive call do not appear. Calls of active or inactive are those of the source. Unless noted, the call rests on the fitted dose curve; in most records, active means well fitted curve in the direction sought with a large enough effect; inconclusive means small, poorly fitted or top-dose-only effect, or another doubt; inactive means no such curve, though single readings can be large; an effect the other way counts as inactive or inconclusive. Where a SMILES comes first, the peptide text is derived from it. Bridges are numbered along the chain shown (N, C = ends). [ ]: non-standard residue; d: D form. hArg = N=C(N)NCCCC[C@H](N)C(=O)O; Mpa = O=C(O)CCS

Experiments:
[1] = tested on: JEG-3; assay: Primary qHTS to identify gynecologic anti-cancer compounds using libraries of approved drugs and bioactive compounds (AID 1345084); settings: Gynecologic cancer cell panel viability, ATPlite luminescence, 48 h; series mostly up to 57.5 µM; further: on the % scale 0 is the no-effect control and ±100 the full control effect; nearly all actives have a fitted effect of over 55% in size
Summary of the method: (§1)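 Luminescence from the ATPlite ATP-monitoring reagent indicates viable cell number; lower signal means cytotoxicity. Cells received compound 16 h after seeding and were exposed for 48 h across five concentrations.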

[2] = tested on: OV90; assay: as above; settings: Gynecologic cancer cell panel viability, ATPlite luminescence, 48 h; series mostly up to 57.5 µM
Summary of the method: as §1

[3] = tested on: PA-1; assay: as above; settings: Gynecologic cancer cell panel viability, ATPlite luminescence, 48 h; series mostly up to 57.5 µM
Summary of the method: as §1

[4] = tested on: SKOV3; assay: as above; settings: Gynecologic cancer cell panel viability, ATPlite luminescence, 48 h; series mostly up to 57.5 µM
Summary of the method: as §1

[5] = tested on: Tov-21-G; assay: as above; settings: Gynecologic cancer cell panel viability, ATPlite luminescence, 48 h; series mostly up to 57.5 µM
Summary of the method: as §1

[6] = tested on: Tov112D; assay: as above; settings: Gynecologic cancer cell panel viability, ATPlite luminescence, 48 h; series mostly up to 57.5 µM
Summary of the method: as §1

[7] = Drug repurposing screens with cells derived from glioblastoma tumor samples (AID 1345199); settings: GBM patient neurospheres viability, ATP luminescence, 48 h; further: on the % scale 0 is the no-effect control and ±100 the full control effect; nearly all actives have a fitted effect of over 40% in size
Summary of the method: (§2)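 Primary testing used CD133+ neurospheres from four GBM patients, seven concentrations, 48 h exposure and ATP-based viability; confirmation added three slower-growing patient lines.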

[8] = tested on: astro; assay: as above; settings: viability, ATP luminescence, 48 h; series mostly up to 45.9 µM
Summary of the method: as §2

[9] = biological target: Nuclear receptor subfamily 1 group I member 2 (Rattus norvegicus) (UniProt Q9R1A7); assay: qHTS assay for small molecule activators of the rat pregnane X receptor (rPXR) signaling pathway (AID 651751; call rule not given here; further: 0% is about no effect); settings: rPXR reporter cells, luciferase (One-Glo), 24 h
[10] = at 45.9 µM (top of the series), tumour line B
[11] = at 45.9 µM (top of the series), tumour line D
[12] = at 46 µM (top of the series), tumour line A
[13] = at 46.1 µM (top of the series), tumour line C
[14] = at 20 µM (top of the series), tumour line C
[15] = at 21.2 µM (top of the series), tumour line B
[16] = at 21.2 µM (top of the series), tumour line D
[17] = at 21.3 µM (top of the series), tumour line A

Chain of Nuclear receptor subfamily 1 group I member 2 (Rattus norvegicus) (Q9R1A7 whole entry, looked up): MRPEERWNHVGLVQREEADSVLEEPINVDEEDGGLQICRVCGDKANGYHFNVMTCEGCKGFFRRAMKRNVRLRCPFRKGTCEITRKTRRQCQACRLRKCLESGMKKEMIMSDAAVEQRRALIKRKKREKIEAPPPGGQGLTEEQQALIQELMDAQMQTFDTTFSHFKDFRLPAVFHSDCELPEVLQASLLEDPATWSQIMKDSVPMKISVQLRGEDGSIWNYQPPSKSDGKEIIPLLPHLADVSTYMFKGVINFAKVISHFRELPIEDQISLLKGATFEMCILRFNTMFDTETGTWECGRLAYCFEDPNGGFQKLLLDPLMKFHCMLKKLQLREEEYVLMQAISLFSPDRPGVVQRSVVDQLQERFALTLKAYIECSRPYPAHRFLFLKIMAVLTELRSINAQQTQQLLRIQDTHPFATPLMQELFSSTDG

NC(=O)[C@@H]1CSSCCC(=O)N[C@@H](CCCCN=C(N)N)C(=O)NCC(=O)N[C@@H](CC(=O)O)C(=O)N[C@@H](Cc2c[nH]c3ccccc23)C(=O)N2CCC[C@H]2C(=O)N1 ([Mpa][hArg]GDWPC-NH2; disulfide 1-7)
inactive: outcome [1] | Potency [2] | outcome [3] | outcome [4] | outcome [5] | outcome [6] | activity, negative = cell killing [7, 10] 1.12% | activity, negative = cell killing [7, 11] 4.68% | activity, negative = cell killing [7, 12] -11% | activity, negative = cell killing [7, 13] -19.2% | outcome [8]

CCOC(N)=O
inactive: outcome [1] | Potency [2] | outcome [3] | outcome [4] | outcome [5] | outcome [6] | activity, negative = cell killing [7, 10] -14.9% | activity, negative = cell killing [7, 11] 19.2% | activity, negative = cell killing [7, 12] -11.2% | activity, negative = cell killing [7, 13] -16.1% | outcome [8]

CCc1cccc(CC)c1NC(=O)CN(CC(=O)O)CC(=O)O
inactive: outcome [1] | Potency [2] | outcome [3] | outcome [4] | outcome [5] | outcome [6] | activity, negative = cell killing [7, 14] -11.2% | activity, negative = cell killing [7, 15] -2.25% | activity, negative = cell killing [7, 16] -7.08% | activity, negative = cell killing [7, 17] -26% | outcome [8]

CC(C)CCCC(C)CCCC(C)CCCCC(C)CCCC(C)CCCC(C)C (stereo unspecified)
inactive: outcome [1] | Potency [2] | outcome [3] | outcome [4] | outcome [5] | outcome [6] | activity, negative = cell killing [7, 10] 2.81% | activity, negative = cell killing [7, 11] 2.23% | activity, negative = cell killing [7, 12] -12.7% | activity, negative = cell killing [7, 13] 8.73% | outcome [8]

O=C(Cn1ccnc1[N+](=O)[O-])NCCO
inactive: outcome [1] | Potency [2] | outcome [3] | outcome [4] | outcome [5] | outcome [6] | activity, negative = cell killing [7, 10] -12.6% | activity, negative = cell killing [7, 11] -6.24% | activity, negative = cell killing [7, 12] -16.3% | activity, negative = cell killing [7, 13] -12.1% | outcome [8]

Cc1[nH]c(C)c(Cl)c(=O)c1Cl
inactive: outcome [1] | Potency [2] | outcome [3] | outcome [4] | outcome [5] | outcome [6] | activity, negative = cell killing [7, 10] -9.77% | activity, negative = cell killing [7, 11] -2.96% | activity, negative = cell killing [7, 12] -17.9% | activity, negative = cell killing [7, 13] -6.6% | outcome [8]

CCN(CC)CCc1nc(-c2ccccc2)no1
inactive: outcome [1] | Potency [2] | outcome [3] | outcome [4] | outcome [5] | outcome [6] | activity, negative = cell killing [7, 14] -35.3% | activity, negative = cell killing [7, 15] 0.0715% | activity, negative = cell killing [7, 16] 5.97% | activity, negative = cell killing [7, 17] -18.4% | outcome [8]

O=C(Cn1ccnc1[N+](=O)[O-])NCc1ccccc1
inactive: outcome [1] | Potency [2] | outcome [3] | outcome [4] | outcome [5] | outcome [6] | activity, negative = cell killing [7, 10] 4.79% | activity, negative = cell killing [7, 11] 3.98% | activity, negative = cell killing [7, 12] -20.7% | activity, negative = cell killing [7, 13] -17.9% | outcome [8]

FC(F)(F)C(Cl)Br (stereo unspecified)
inactive: outcome [1] | Potency [2] | outcome [3] | outcome [4] | outcome [5] | outcome [6] | activity, negative = cell killing [7, 10] -5.12% | activity, negative = cell killing [7, 11] -3.03% | activity, negative = cell killing [7, 12] -22.4% | activity, negative = cell killing [7, 13] -0.139% | outcome [8] | max response [9] 3.38%

Cc1c(I)c(=O)n(-c2ccccc2)n1C
inactive: outcome [1] | Potency [2] | outcome [3] | outcome [4] | outcome [5] | outcome [6] | activity, negative = cell killing [7, 10] -4.2% | activity, negative = cell killing [7, 11] -14% | activity, negative = cell killing [7, 12] -24.2% | activity, negative = cell killing [7, 13] 3.68% | outcome [8]

O=C(c1ccccc1)C(O)c1ccccc1 (stereo unspecified)
inactive: outcome [1] | Potency [2] | outcome [3] | outcome [4] | outcome [5] | outcome [6] | activity, negative = cell killing [7, 10] 4.63% | activity, negative = cell killing [7, 11] -16.7% | activity, negative = cell killing [7, 12] -19% | activity, negative = cell killing [7, 13] -3.13% | outcome [8] | max response [9] 4.81% and 0.908%

OCCN1C[C@H](O)[C@@H](O)[C@H](O)[C@H]1CO
inactive: outcome [1] | Potency [2] | outcome [3] | outcome [4] | outcome [5] | outcome [6] | activity, negative = cell killing [7, 10] -4.15% | activity, negative = cell killing [7, 11] -2.64% | activity, negative = cell killing [7, 12] -17.7% | activity, negative = cell killing [7, 13] -28.1% | outcome [8]

CC1CC(OC(=O)c2ccccc2O)CC(C)(C)C1 (stereo unspecified)
inactive: outcome [1] | Potency [2] | outcome [3] | outcome [4] | outcome [5] | outcome [6] | activity, negative = cell killing [7, 10] -18.3% | activity, negative = cell killing [7, 11] -10.1% | activity, negative = cell killing [7, 12] -28.9% | activity, negative = cell killing [7, 13] 1.33% | outcome [8] | max response [9] 5.1%
